# According to the supplement of paper PMC7156485:
# ± gives the standard deviation of the averaged measurements.
# System: HCC1569
# Assay: cell number relative to DMSO (% of DMSO); higher = more cells (less growth inhibition / toxicity)
# Conditions: concentration: 10 µM; 24 h
# Summary of the method: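 In 384-well plates holding 800 HCC1569 or TDF cells per well in RPMI with 10% FBS, compounds were tested at 10 µM for 24 h at 37 °C in triplicate. Fixation used 3.7% formaldehyde. Staining used a rabbit anti-H1.0 antibody with an AlexaFluor 647 secondary, plus DAPI. Each value, H1.0 nuclear intensity or cell number, is a median of replicates shown as percent of the plate control, and HCC1569 values were smoothed for positional effects.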
# 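Also: TDF denotes transformed human dermal fibroblasts of mesenchymal origin.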
row,SMILES,cell number
1,O=C(CCc1ccc(O)cc1)c1c(O)cc(O)cc1OC1OC(CO)C(O)C(O)C1O (stereo not given) [Phlorizine],101
2,CN(C)CCCN1c2ccccc2Sc2ccc(Cl)cc21.Cl [Chlorpromazine hydrochloride],88.5
3,CCCCCCCCCCCC=CCCCCC(=O)O [6(Z)-Octadecenoic acid],100
4,COc1nc(C)nc(Cl)c1NC1=NCCN1.Cl [Moxonidine hydrochloride],102
5,Cc1cc(N)c2ccccc2[n+]1CCCCCCCCCC[n+]1c(C)cc(N)c2ccccc21.[Cl-].[Cl-] [Dequalinium dichloride],74.8
6,O=C1CCC(N2C(=O)c3ccccc3C2=O)C(=O)N1 (racemic),103
7,O=C(CCl)c1c[nH]c2ccccc12 [2-chloro-1-(1H-indol-3-yl)ethanone],63.6
8,O=C(O)CCCC=CCC1C(O)CC(F)C1C=CC(O)C1Cc2ccccc2C1 (stereo not given),103
9,CC(C)(C)NCC(O)c1cc(O)cc(O)c1.CC(C)(C)NCC(O)c1cc(O)cc(O)c1.O=S(=O)(O)O (stereo not given) [Terbutaline hemisulfate],106
10,O=C1NC(=O)C(=Cc2ccc(-c3ccc(F)cc3O)o2)S1,97.3
11,CCCCCCCCCCCCCCCCOCC(CO)OC(C)=O (stereo not given) [1-Hexadecyl-2-O-acetyl-glycerol],106
12,Br.CN1CCc2cc(O)c(O)cc2C1Cc1ccc(O)c(O)c1.O.O.O (stereo not given),105
13,COc1cc(C(=O)OC2CC3CCC2(C)C3(C)C)ccc1O (stereo not given) [Tschimganine],101
14,Br.Oc1ccc(C2CNCCc3c2cc(O)c(O)c3Cl)cc1 (stereo not given) [Fenoldopam bromide],103
15,N=c1ccn2c(n1)OC1C(O)C(CO)OC12 (stereo not given) [Cyclocytidine],76.4
16,Cc1cc2c(OCC(CNC(C)(C)C)OC(=O)c3ccccc3)cccc2[nH]1 (stereo not given) [Bopindolol],98.1
17,CC(C)Cn1cnc2c(N)nc3ccccc3c21 [Imiquimod],102
18,CC1OC(n2cc(F)c(=O)[nH]c2=O)C(O)C1O (stereo not given) [Doxifluridine],88.3

row,SMILES,cell number
1,Cl.NCC1OC(C23CC4CC(CC(C4)C2)C3)Cc2c1ccc(O)c2O (stereo not given),73.5
2,"CCC12CCCN3CCc4c(n(c5ccccc45)C(=O)C1)C32 (single isomer, unassigned; (-)) [(-)-Eburnamonine]",83.7
3,CCCCCC=CCC=CCC=CCC=CCCCC(=O)OC(COCCCCCCCCCCCCCCCC)COP(=O)([O-])OCC[N+](C)(C)C (stereo not given) [Arachidonyl-PAF],98
4,Cc1coc2c1C(=O)C(=O)c1c-2ccc2c1CCCC2(C)C [Tanshinone IIA],85.3 ± 2.9
5,CC1(NCC(O)COc2cccc3[nH]ccc23)CCC(C(C)(C)NC(=O)CBr)CC1 (stereo not given) [Pindobind-5HT1A],61.4
6,CC[N+](C)(C)c1cccc(O)c1.[Cl-] [Edrophonium chloride],102
7,CCCNCC(O)COc1ccccc1C(=O)CCc1ccccc1 (stereo not given) [Propafenone],103
8,C[N+](C)(C)CCOC(=O)CCC(=O)OCC[N+](C)(C)C.[Cl-].[Cl-] [Succinylcholine chloride],100
9,CC(N=C(NC#N)Nc1ccncc1)C(C)(C)C (stereo not given) [Pinacidil],103 ± 2.5
10,N[C@@H](COP(=O)(O)O)C(=O)O [O-Phospho-L-serine],99.1
11,CSc1ccc(C(=O)c2[nH]c(=O)[nH]c2C)cc1 [Enoximone],107
12,O=C(c1ccc(C(=O)N2CCC(N3CCCC3)CC2)c(Nc2ccccc2)c1)N1CCC(N2CCCC2)CC1,99.8
13,CN=C(NC#N)Nc1ccc(C2=NNC(=O)CC2C)cc1 (stereo not given) [Siguazodan],103
14,O=c1[nH]c(=O)n(C2CC(O)C(CO)O2)cc1Br (stereo not given) [5-Bromo-2'-deoxyuridine],99
15,COc1cc2ncc(-c3ccccc3)nc2cc1OC [Tyrphostin AG 1296],98.1
16,CCOc1nc2cccc(C(=O)O)c2n1Cc1ccc(-c2ccccc2-c2nn[nH]n2)cc1 [Candesartan],104
17,C=Cc1c(C)c2cc3[nH]c(cc4nc(cc5nc(cc1[nH]2)C(C)=C5CCC(=O)O)C(CCC(=O)O)=C4C)c(C)c3C=C [Protoporphyrin IX disodium],103
